Shown are actives, neighbours in structure and some others; about 1.9% of the full set was active somewhere.
Pemphigus Ab inh = blocks pemphigus antibody binding to human desmoglein-3 | AID 588358 | binding (percent of control), % at 10 µM | 0.48% of 310,000 active | P32926 | DSG3-coupled beads, scFv-anti-DSG3-GFP binding, flow cytometry; stronger effect = lower value;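 active means binding more than 3 SD below its plate's average and above zero; inconclusive means below that plate limit but binding exactly zero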;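 further: hits lower antibody fragment binding to DSG3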
NSD2 inh = inhibitors of human histone methyltransferase NSD2. inhibition, % at 12.5 µM. 0.54% of 310,000 active. NSD2 peptide methylation, AlphaScreen, 120 min. O96028; in the data active means inhibition above about 50%
Vif imaging = inhibitors of HIV Vif | HEK293T cells, Vif self-association by quenched fluorescence, imaging, 24 h | inhibition, % at 7.49 µM | 0.35% of 340,000 active; in the data active means inhibition above about 50%, passing the limit was not always enough; inconclusive means no clear call, values can overlap the other calls; inactive means below about 31%
CaV13 FRET inh = Disruptors of the CACNA1D IQ motif to Ca2+-dependent inactivation inhibitor domain association, primary screening, Förster resonance energy transfer in intact living …. inhibition, % at 12.3 µM. 0.098% of 340,000 active. HEK cells, CFP/YFP FRET ICDI-IQ, plate reader, 10 min; percent FRET-ratio fall versus neutral wells;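 active means mean replicate inhibition of at least 30% and at least 1% of replicates passing that level; inconclusive means only one of the two criteria is met; inactive means neither criterion is met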
N-glyco inh = N-linked glycosylation inhibition; D54 ERlucT glycosylation luciferase reporter, 24 h; percent of 100 nM tunicamycin response; reporter increase, % at 12.5 µM; 0.23% of 360,000 active; AID 588692;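 active means mean luciferase reporter signal, scaled so untreated is 0 and the glycosylation-blocking control 100, at or above a set limit in every replicate; inconclusive means mean reaches the limit but not every replicate does; inactive means mean below the limit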;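 further: luciferase carries N-glycosylation sites so blocking glycosylation raises the light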
ATG4B inhibitor = ATG4B (human) cysteine protease inhibition; inhibition, % at 8.33 µM; 0.51% of 340,000 active; ATG4B cleavage of LC3-PLA2, NBD-HPC fluorescence, 1 h; AID 504462; in the data active means inhibition above about 40%
Target sequence (Q9Y4P1 whole entry, looked up): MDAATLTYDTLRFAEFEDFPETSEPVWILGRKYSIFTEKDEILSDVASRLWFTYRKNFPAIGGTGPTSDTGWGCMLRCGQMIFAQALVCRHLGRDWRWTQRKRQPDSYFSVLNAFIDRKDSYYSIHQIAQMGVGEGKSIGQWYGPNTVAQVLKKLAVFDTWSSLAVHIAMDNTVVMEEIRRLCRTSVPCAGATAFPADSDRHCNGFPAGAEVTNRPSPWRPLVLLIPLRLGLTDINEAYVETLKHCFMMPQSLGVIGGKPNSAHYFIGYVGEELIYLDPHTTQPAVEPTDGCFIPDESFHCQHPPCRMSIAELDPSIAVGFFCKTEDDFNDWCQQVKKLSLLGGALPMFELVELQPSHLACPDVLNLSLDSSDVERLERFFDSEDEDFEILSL
Large screens that a line does not name were inactive.

CCN(CC)c1ccc2cc(-c3nnc(-c4ccccc4)o3)c(=O)oc2c1	Pemphigus Ab inh inconclusive, Vif imaging 179 (no result: CaV13 FRET inh)
COCCCn1c(=O)c2sccc2n(Cc2ccccc2)c1=O	none
Oc1ccc(/C=N/Nc2ncnc3c2ncn3Cc2ccccc2)cc1O	NSD2 inh 72.5
Cc1cccc(OC(=O)NCCOC(=O)N(O)c2ccc(Cl)cc2)c1	Pemphigus Ab inh -26
c1ccc2sc(NC3=NCN(CCN4CCOCC4)CN3)nc2c1	Pemphigus Ab inh 77.5
O=C1NN=C(c2ccc(Cl)cc2)CC1c1c[nH]c2ccccc12 (stereo not drawn)	none
CCN1CC(CNC(=O)c2ccc3nc(Cc4cccc(Cl)c4)oc3c2)CC1=O (stereo not drawn)	none
CCOC(=O)c1ccc(N=c2sc(C(=O)OC)cc(=O)n2CCCN2CCOCC2)cc1	none (no result: NSD2 inh)
Cc1ccc2c(c1)NC(=O)[C@@]1(C)[C@@H](c3ccccc3)[C@H]3COc4ccccc4[C@@H]3N1C2=O	N-glyco inh 36 (no result: NSD2 inh)
CC(=O)c1coc2c1cc(O)c1ccccc12	none (no result: NSD2 inh)
COc1ccc(NC(=O)CCC(=O)Nc2ccc3nc(N4CCOCC4)cc(C)c3c2)c(OC)c1	none (no result: Pemphigus Ab inh)
O=C(Nc1nccs1)c1ccc(-c2cccc([N+](=O)[O-])c2)o1	Pemphigus Ab inh 64
O=C1CC(C(=O)Nc2ccc(F)cc2)n2cnnc2N1 (stereo not drawn)	Pemphigus Ab inh 2.4
CCOc1ccc(OCC)c(S(=O)(=O)NCc2ccccc2)c1	Vif imaging 55.4
NC(=O)c1ccccc1OCC(=O)NS(=O)(=O)c1ccccc1	Vif imaging 56
O=C(COC(=O)CN1C(=O)c2ccccc2C1=O)Nc1ccccc1[N+](=O)[O-]	none
O=C(O)c1cc(-c2ccc(/C=C3/SC(=S)N(Cc4ccccc4)C3=O)o2)ccc1Cl	none
Cc1c(NC(=O)Nc2ccc(F)cc2)c(=O)n(-c2ccccc2)n1C	none
COc1ccc(OC)c2c1C(=O)C(Cl)=C(Cl)C2=O	none
Cc1ccc(C(=O)N/C(=C/c2ccco2)C(=O)NCCc2c[nH]c3ccccc23)cc1	N-glyco inh 45
N#C/C(=C/c1ccc(-c2cc([N+](=O)[O-])ccc2Cl)o1)C(N)=O	Pemphigus Ab inh 75
COc1ccc(CCN=C(N)NS(=O)(=O)c2ccc(F)cc2)cc1	CaV13 FRET inh 72.5 (no result: NSD2 inh)
Cc1ccccc1NC(=O)Cc1nc(COC(=O)c2cccc([N+](=O)[O-])c2)cs1	Pemphigus Ab inh 78 (no result: Vif imaging)
O=C(COC(=O)c1ccccc1Nc1ccc(SC(F)F)cc1)NCc1ccco1	none (no result: Vif imaging)
O=C(CN(C(=O)c1csnn1)c1ccc(Cl)cc1)NC1CCCC1	none
O=S(=O)(Nc1ccc(S(=O)(=O)N2CCCC2)cc1)c1ccccc1Br	none
O=C(NCCCn1ccnc1)c1cc(-c2cccs2)on1	N-glyco inh 155
O=C(c1ccccc1)C1OC1C(=O)c1ccccc1 (stereo not drawn)	Vif imaging 73 (no result: Pemphigus Ab inh)
CCOc1ccccc1NC(=O)Cc1coc2ccc(C)cc12	none
CCOc1cc2c(C#N)c(N(CC)CC)nc(N)c2c(N)n1	none (no result: NSD2 inh)
CCOC(=O)c1c(C)nc(C)c2c(=O)oc3ccccc3c12	Pemphigus Ab inh 95
Cc1cc(C(F)(F)F)n2nc(-c3cnn(C)c3C(F)(F)F)cc2n1	Vif imaging 68
Cc1c(C(=O)N2CCCC2)sc(NC(=O)c2cccs2)c1C#N	none
CC1CCCCN1C(C(=O)O)c1ccccc1 (stereo not drawn)	none
CCc1cc2ccccc2nc1SCC(=O)N1CCN(C(=O)c2ccco2)CC1	none (no result: NSD2 inh)
O=c1c2ccccc2sn1-c1cc(S(=O)(=O)N2CCOCC2)ccc1N1CCCC1	none
C#CCn1c2ccccc2c2nc3ccccc3nc21	Pemphigus Ab inh 82
Cc1ccc2c(c1)C(=O)N1[C@H]3c4ccccc4OC[C@@H]3[C@H](c3ccccc3)[C@]1(C)C(=O)N2	N-glyco inh 31 (no result: NSD2 inh, CaV13 FRET inh)
CCN(CC)c1ccc(/C=N/N2C(=O)c3ccccc3C2=O)cc1	Pemphigus Ab inh 63
CN(c1ccccc1)S(=O)(=O)c1ccc(C(=O)NNC(=O)c2ccccc2)cc1	Pemphigus Ab inh inconclusive
C1=C(c2ccccc2)Nc2ncnn2C1c1ccccc1 (stereo not drawn)	Pemphigus Ab inh 69 (no result: NSD2 inh)
OC[C@@H]1CN(Cc2ccco2)C[C@H](n2cnc3c(NCc4ccc(F)cc4)ncnc32)O1	none (no result: Pemphigus Ab inh, ATG4B inhibitor)
O=C(OCCc1ccccc1)c1cc(O)c(O)c(O)c1	Vif imaging 51 (no result: NSD2 inh)
COc1ccc(-c2csc3ncnc(N4CCN(c5cccc(OC)c5)CC4)c23)cc1	none
O=C(NC1CC1)c1sc2ccccc2c1Cl	none
CCn1c(=O)c(C(=O)Nc2ccccc2S(N)(=O)=O)c(O)c2ccccc21	none (no result: CaV13 FRET inh)
N#Cc1cc2c(=O)n3ccccc3nc2n(-c2ccccc2Cl)c1=O	Vif imaging 154
CNc1ccc(Br)cc(C(=O)/C=C/c2cccc(Cl)c2Cl)c1=O	none
O=C(O)c1ccc(NC(=O)c2ccccc2NC(=O)c2cccc(F)c2)cc1	none
Cn1cc(CCOCc2ccccn2)c2ccccc21	none (no result: Pemphigus Ab inh, NSD2 inh, Vif imaging, N-glyco inh, ATG4B inhibitor)
CCn1c(=NC(=O)C2COc3ccccc3O2)sc2c(OC)ccc(OC)c21 (stereo not drawn)	Vif imaging 71
NC(N)=N/N=C/c1ccc2cccc(OCc3ccccc3)c2n1	N-glyco inh 29
CCOC(=O)C1(CCOC)CCN(C(=O)c2sccc2C)CC1	none
Cc1c(Cl)cccc1N=Cc1ccc([N+](=O)[O-])s1	N-glyco inh 35
CC(C)OCCCNC1=C(Cl)C(=O)c2ccccc2C1=O	none
CCCN(C(=O)c1cccs1)c1nnc(-c2ccncc2)s1	Pemphigus Ab inh 78.2 (no result: NSD2 inh)
CCN(C(=O)Cc1ccccc1OC)c1nnc(-c2ccncc2)s1	none (no result: CaV13 FRET inh)
N=c1oc2cc(O)ccc2cc1C(=O)Nc1ccc(Br)cc1	CaV13 FRET inh active
COc1cc(C2C(C#N)=C(N)OC3=C2C(=O)CCC3)c([N+](=O)[O-])cc1OC (stereo not drawn)	NSD2 inh 75.3
CN1/C(=C\C=Nc2ccc3ccccc3c2)C(C)(C)c2ccccc21	Vif imaging 78 (no result: Pemphigus Ab inh, NSD2 inh, CaV13 FRET inh, ATG4B inhibitor)
CCOC(=O)c1sc2nc3c(SCCC(=O)O)cc(C(=O)c4cc(OC)ccc4O)cn3c(=O)c2c1C	Pemphigus Ab inh 55
COc1cc([N+](=O)[O-])ccc1-c1ccc(/C=N\n2cnnc2)o1	Vif imaging 177
COc1ccc(CCN=C(N)NS(=O)(=O)c2ccc(OC)cc2)cc1	none
N#CCCn1c(SCC(=O)NCC2CCCO2)nc2ccccc21 (stereo not drawn)	none
O=c1cc(-c2ccc(O)cc2)oc2c(O)c(O)c(O)c(O)c12	Pemphigus Ab inh 58, Vif imaging inconclusive (no result: NSD2 inh, CaV13 FRET inh)
CCN(CC)CCN(Cc1cc2cc3c(cc2[nH]c1=O)OCO3)C(=S)NCCCOC	none
COc1ccc(NC(=O)CSc2nc3c([nH]c4ccccc43)c(=O)n2C)c(OC)c1	Pemphigus Ab inh 49
COc1ccc(S(N)(=O)=O)cc1C(=O)NC1CCCc2ccccc21 (stereo not drawn)	Pemphigus Ab inh -38.5

Source: PubChem BioAssay (several laboratories)
